# Screening data: PubChem BioAssay, National Center for Advancing Translational Sciences (NCATS)
# The list is not random: actives were taken first. Their share in the collection is about 4.6%.
# Vaccinia Venus: vaccinia inhibition (Venus reporter). Vaccinia virus Venus reporter expression, fluorescence. Potency, µM (series often up to 36.5 µM), without a hit: top-dose activity change, negative = inhibition, most hits filed as inhibitors. 0.46% of 330,000 active. AID 720580; calls by dose curve; tested in A549 cells; further: nearly all actives have a fitted effect of over 30% in size
# Lassa entry inh: inhibitors of Lassa virus binding or cell entry. Potency, µM (titrated, usually from 37.9 µM), for inactives: at the highest dose activity change, negative = inhibition, most hits filed as inhibitors. 1.2% of 300,000 active. Lassa virus pseudotype entry inhibition, cell reporter; calls by dose curve; tested in HEK293 cells; further: nearly all actives have a fitted effect of over 50% in size
# MARV entry inh: blocks Marburg virus binding to or entry into cells; AID 540276; Potency, µM (series often up to 37.8 µM), without a hit: top-dose activity change, negative = inhibition, actives largely listed as inhibitors; 1.8% of 300,000 active; Marburg virus pseudotyped entry inhibition, cell reporter; calls by dose curve; tested in HEK293 cells
# Vaccinia mCherry: inhibitors of vaccinia virus infection (mCherry reporter signal); Vaccinia virus mCherry reporter infection, fluorescence; Potency, µM (titrated, usually from 36.5 µM), without a hit: at the top dose activity change, negative = inhibition, most hits filed as inhibitors; 0.63% of 310,000 active; AID 720579; calls by dose curve; tested in A549 cells; further: nearly all actives have a fitted effect of over 35% in size
# HCV inhibitor: HCV inhibition; Huh7.5.1 HCVcc-Cre infection, luciferase reporter, 44 h; Potency, µM (top dose mostly 41.8 µM), without a hit: top-dose activity change, negative = inhibition, usual class: inhibitors; 3.4% of 340,000 active; AID 651820; active means well fitted inhibition curve with a large enough effect; inconclusive means small, poorly fitted or top-dose-only effect, or another doubt; inactive means no such curve, though single readings can be large or run the other way
#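 Antiviral activity was scored by luciferase reporter output from cells infected with HCVcc-Cre (~0.5 moi) in presence of compound, 44 h infection period, cells seeded 1,000/well 4 h prior.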
# Starred values were filed as active, the others as inactive; i = inactive; ? = inconclusive; / = not tested or not shown; [ ] = another dose, or the depositor's remark. On the % scale 0 is the no-effect control and ±100 the full control effect; potency means the concentration at half of the fitted maximal effect.
SMILES,Vaccinia Venus,Lassa entry inh,MARV entry inh,Vaccinia mCherry,HCV inhibitor
CCOc1ccc(NC(=O)CSC2=C(C#N)[C@H](c3ccc4c(c3)OCO4)CC(=O)N2)cc1,/,/,5%[46.1 µM],/,/
CCOc1c2c(c(-c3ccc4c(c3)OCO4)c3cc(OC)c(OC)cc13)C(=O)OC2,4µM*,/,/,?,/
COc1ccc(N(CC(=O)Nc2cccc(Cl)c2)S(=O)(=O)c2c(C)[nH]c(=O)[nH]c2=O)cc1,-1%,6%[46.1 µM],-4%[46.1 µM],-9%,/
COc1ccc(C(=O)NNc2ncnc3c2cnn3-c2ccc(C)c(Cl)c2)cc1,0%,-8%[46.1 µM],/,-11%,/
CCOC(=O)C1(C(=O)OCC)CC2=C(C=CC3=C(C=C2)CC(C(=O)OCC)(C(=O)OCC)C3)C1,/,/,6%[14.2 µM],/,/
CC(C)(C)C(=O)Cn1ncc(Br)c(Br)c1=O,/,/,/,/,10µM*
O=C(NCc1cccnc1)C1CCN(S(=O)(=O)c2cc([N+](=O)[O-])ccc2Cl)CC1,?,1%,-29%,14µM*,10%
C#CCSc1nc(-c2cccs2)ccc1C#N,-18%,-20%,-18%,/,4.5µM*
COc1cc(NC(=O)Cn2cc(S(=O)(=O)N3CCC(C)CC3)c3ccccc3c2=O)cc(OC)c1OC,-9%,-26%[46.1 µM],10µM*,-20%,/
NC(N)=NN=C1c2ccccc2-c2ccccc21,-12%,18%[46.1 µM],?,-5%,-1%
Cc1cc(C)cc(NC(=O)Cn2c(=O)n(Cc3ccc4c(c3)OCO4)c(=O)c3oc4ccccc4c32)c1,-16%,3%[46.1 µM],/,-30%,/
O=C(c1ccco1)N(CCCN1CCOCC1)c1nc(-c2ccc(Cl)cc2)cs1,-9%,?,?,-21%,11µM*
COc1ccc(NS(=O)(=O)c2ccc(NC(=O)c3ccc(CN4CCOCC4)cc3)cc2)cc1,-25%,?,?,?,1.4µM*
Cc1ccccc1C(=O)NCc1ccc2c(c1)CCN2C(=O)c1ccc(F)cc1,-10%,?,/,-11%,/
Cc1sc2nc(-c3ccccn3)[nH]c(=O)c2c1-c1ccccc1,-9%,?,?,?,10µM*
c1ccc(-c2nc3ccccc3[nH]2)nc1,3%,?,-32%,-9%,19%
CCOC(=O)c1c(-c2ccccc2)oc2ccc(OC(C)=O)cc12,-24%,?,-9%,?,11µM*
COc1ccc(CCNC(=O)N2c3ccccc3Sc3ccccc32)cc1,?,?,?,?,10µM*
C[N+](C)(C)CCCN(Cc1ccc2c(c1)OCO2)C(=O)NC1CCCCC1,/,/,/,/,3.2µM*
O=C(c1ccc(Cn2cnnn2)cc1)N1CCOc2ccc(C(O)C3CCCCC3)cc2C1 (configuration not stated),-8%,/,/,-18%,/
CCC(=NCCC(c1ccccc1)c1ccccc1)c1c(O)n(C)c(=O)n(C)c1=O,-26%,?,?,-11%,0%
CNc1nc2c(c(=O)n(C)c(=O)n2C)n1CC(O)COc1ccc(OC)cc1 (configuration not stated),-17%,?,/,-21%,/
COc1ccc(-n2c(COc3ccc(Cl)cc3)nnc2SCc2ccc(C#N)cc2)cc1,?,?,-18%,?,?
O=C(Nc1ccc([N+](=O)[O-])cc1)N1CCc2ccccc2C1,-18%,15%,-22%,-3%,10µM*
C#C[C@]1(O)CC[C@H]2[C@@H]3CCC4=Cc5oncc5CC4(C)[C@H]3CCC21C (some centres not stated),/,?,21µM*,/,/
SMILES,Vaccinia Venus,Lassa entry inh,MARV entry inh,Vaccinia mCherry,HCV inhibitor
Cc1ccc(C(=O)N(c2ccccc2)C2CC(C)N(C(=O)c3ccco3)c3ccccc32)cc1 (configuration not stated),?,-24%,?,?,11µM*
O=C(Nc1ccccc1O)c1ccc(NC(=O)C2CC2)cc1,-25%,-20%[46.1 µM],?,-25%,-15%
O=C1NCCc2c1[nH]c1c(Cl)ccc(Cl)c21,-24%,13%,9%,-16%,11µM*
O=C1CC(c2ccccc2)=Nc2ccc(Br)cc2N1,-25%,?,?,-27%,-21%
CC(C)NC(=O)C1CCN(C(=O)c2cc3sccc3n2Cc2ccc(F)cc2)CC1,?,?,8.2µM*,?,?
S=C(Nc1ccc(Cl)cc1)NC1CCN(Cc2ccccc2)CC1,?,?,?,?,11µM*
Cc1cc(S(=O)(=O)NCCc2csc(-c3cccc(F)c3)n2)ccc1F,11µM*,-9%[46.1 µM],/,?,/
O=C(Nc1ccccc1Br)c1cc(S(=O)(=O)NC2CCCCC2)ccc1F,-6%,11%[46.1 µM],/,-13%,/
